# Results as given in PubChem BioAssay (NCI).
# This is part of a sample that, as a whole, favours compounds with a hit. Of some 79,000 tested, about 15% had one in any assay. Unmarked numbers belong to inactive results. Activity calls are given as the source filed them. Rule as the data show it: active = growth inhibition above about 70%; inactive = the rest.
# Legend:
# [1] = NCI Yeast Anticancer Drug Screen. Data for the rad52 strain (AID 147);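 also: 0% = growth of vehicle-treated control cultures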; settings: S. cerevisiae rad52 mutant growth inhibition, hits give high values
# How it was run: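 Yeast strain carrying a DNA damage repair alteration was exposed to test compounds. Growth inhibition was measured relative to vehicle-treated controls.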
# [2] = NCI Yeast Anticancer Drug Screen. Data for the wt1 strain (AID 149);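 also: 0% = growth of vehicle-treated wt1 cultures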; settings: S. cerevisiae wt1 strain (SPY 50644) growth inhibition, hits give high values
# How it was run: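 Yeast wt1 strain exposed to compounds; growth inhibition measured relative to vehicle-treated controls.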
# [3] = NCI Yeast Anticancer Drug Screen. Data for the rad50EPP+ strain (AID 151);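 also: 0% = growth of vehicle-treated control cultures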; settings: S. cerevisiae rad50 mutant strain, hits give high values
# How it was run: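 Yeast strain carrying rad50 alteration (rad50EPP+) exposed to compounds; growth inhibition measured relative to vehicle-treated controls.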
# [4] = NCI Yeast Anticancer Drug Screen. Data for the rad50 strain (AID 155);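 also: 0% = growth of vehicle-only cultures of the same strain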; settings: S. cerevisiae rad50 strain growth inhibition, hits give high values
# How it was run: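 Yeast carrying a defined DNA repair defect were exposed to test compounds, and growth was compared with vehicle-treated controls to give percent inhibition.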
# [5] = NCI Yeast Anticancer Drug Screen. Data for the mec2-1 strain (AID 157); settings: S. cerevisiae mec2-1 strain, hits give high values
# How it was run: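 mec2-1 yeast strain, carrying an alteration in DNA damage repair or cell cycle control, was exposed to compounds; growth inhibition was measured relative to vehicle-treated controls.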
# [6] = NCI Yeast Anticancer Drug Screen. Data for the rad14 strain (AID 159);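 also: 0% = growth of vehicle-treated control cultures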; settings: S. cerevisiae rad14 strain growth inhibition, hits give high values
# How it was run: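 Yeast cells carrying a defined DNA-repair defect were exposed to compounds, and growth inhibition was calculated relative to vehicle-treated control cultures.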
# [7] = NCI Yeast Anticancer Drug Screen. Data for the sgs1 mgt1 strain (AID 161);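 also: 0% = growth of cultures given vehicle only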; settings: S. cerevisiae sgs1 mgt1 strain, hits give high values
# How it was run: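 This yeast growth screen uses a strain with defined DNA-repair lesions; compound-treated growth is compared with vehicle-treated growth.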
# [8] = NCI Yeast Anticancer Drug Screen. Data for the CLN2oe strain (AID 163);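 also: 0% = growth of vehicle-only control cultures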; settings: S. cerevisiae CLN2oe strain, hits give high values
# How it was run: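 Yeast cells carrying a defined cell-cycle control alteration were exposed to test compounds. Growth inhibition was scored against vehicle-treated control cultures.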
# [9] = NCI Yeast Anticancer Drug Screen. Data for the bub3 strain (AID 167); settings: S. cerevisiae bub3 mutant strain, hits give high values
# How it was run: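 Compounds were applied to a genetically altered yeast strain carrying a cell-cycle control defect. Growth inhibition was scored against vehicle-treated controls.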
# [10] = NCI Yeast Anticancer Drug Screen. Data for the wt2 strain (AID 169);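 also: 0% = growth of vehicle-treated yeast cultures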; settings: S. cerevisiae wt2 strain growth inhibition, hits give high values
# How it was run: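 Yeast cells were exposed to test compounds, and growth inhibition was measured relative to vehicle-treated controls.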
# [11] = NCI Yeast Anticancer Drug Screen. Data for the mlh1 strain (AID 171);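 also: 0% = growth of vehicle-treated control cultures of the same strain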; settings: S. cerevisiae mlh1 strain growth inhibition, hits give high values
# How it was run: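 Yeast carrying a defined genetic alteration in DNA damage repair or cell cycle control were exposed to test compounds. Growth inhibition was measured relative to vehicle-treated controls.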
# [12] = NCI Yeast Anticancer Drug Screen. Data for the sgs1 strain (AID 173);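 also: 0% = growth of vehicle-only control cultures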; settings: S. cerevisiae sgs1 mutant, hits give high values
# How it was run: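 Yeast mutant strains carrying defined defects in DNA damage repair or cell cycle control were exposed to test compounds. Growth inhibition was scored against vehicle-treated controls.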
# [13] = NCI Yeast Anticancer Drug Screen. Data for the mlh1 rad18 strain (AID 175); settings: S. cerevisiae mlh1 rad18 strain growth inhibition, hits give high values
# How it was run: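 Growth inhibition of the yeast strain was measured after compound exposure and expressed relative to vehicle-treated controls. The strain carries defined defects in DNA damage repair.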
# [14] = NCI Yeast Anticancer Drug Screen. Data for the rad18 strain (AID 177); settings: S. cerevisiae rad18 mutant growth inhibition, hits give high values
# How it was run: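 Yeast carrying a defined DNA damage repair alteration were exposed to compounds. Growth inhibition was expressed relative to vehicle-treated controls.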
# [15] = at 5.0 µM (retest, dose inferred, filed as 0.5)
# [16] = at 50.0 µM (retest, dose inferred, filed as 5.0)
compound,measurement,setting,value
O=C1C=CC(=Nc2ccccc2)c2ccccc21,growth inhibition,[1]; at 1.2 µM,1%
same,growth inhibition,[1]; at 3.7 µM,5%
same,growth inhibition,[1]; at 11.0 µM,20%
same,growth inhibition,[1]; at 33.0 µM,55%
same,growth inhibition,[1]; at 100.0 µM,77% (active)
same,growth inhibition,[2]; at 1.2 µM,8%
same,growth inhibition,[2]; at 3.7 µM,12%
same,growth inhibition,[2]; at 11.0 µM,21%
same,growth inhibition,[2]; at 33.0 µM,38%
same,growth inhibition,[2]; at 100.0 µM,45%
same,growth inhibition,[3]; at 1.2 µM,3%
same,growth inhibition,[3]; at 3.7 µM,8%
same,growth inhibition,[3]; at 11.0 µM,28%
same,growth inhibition,[3]; at 33.0 µM,53%
same,growth inhibition,[3]; at 100.0 µM,70% (active)
same,growth inhibition,[4]; at 1.2 µM,3%
same,growth inhibition,[4]; at 3.7 µM,15%
same,growth inhibition,[4]; [15],-8%
same,growth inhibition,[4]; at 11.0 µM,65%
same,growth inhibition,[4]; at 33.0 µM,88% (active)
same,growth inhibition,[4]; [16],70% (active)
same,growth inhibition,[4]; at 50.0 µM,37.9%
same,growth inhibition,[4]; at 100.0 µM,85% (active)
same,growth inhibition,[5]; at 1.2 µM,5%
same,growth inhibition,[5]; at 3.7 µM,10%
same,growth inhibition,[5]; [15],22%
same,growth inhibition,[5]; at 11.0 µM,19%
same,growth inhibition,[5]; at 33.0 µM,28%
same,growth inhibition,[5]; [16],43%
same,growth inhibition,[5]; at 50.0 µM,45.3%
same,growth inhibition,[5]; at 100.0 µM,44%
same,growth inhibition,[6]; at 1.2 µM,-1%
same,growth inhibition,[6]; at 3.7 µM,1%
same,growth inhibition,[6]; at 11.0 µM,12%
same,growth inhibition,[6]; at 33.0 µM,38%
same,growth inhibition,[6]; at 100.0 µM,58%
same,growth inhibition,[7]; [15],30%
same,growth inhibition,[7]; [16],60%
same,growth inhibition,[7]; at 50.0 µM,31.6%
same,growth inhibition,[8]; at 1.2 µM,-2%
same,growth inhibition,[8]; at 3.7 µM,-4%
same,growth inhibition,[8]; at 11.0 µM,6%
same,growth inhibition,[8]; at 33.0 µM,43%
same,growth inhibition,[8]; at 100.0 µM,39%
same,growth inhibition,[9]; at 1.2 µM,12%
same,growth inhibition,[9]; at 3.7 µM,37%
same,growth inhibition,[9]; [15],65%
same,growth inhibition,[9]; at 11.0 µM,62%
same,growth inhibition,[9]; at 33.0 µM,84% (active)
same,growth inhibition,[9]; [16],94% (active)
same,growth inhibition,[9]; at 50.0 µM,82.3% (active)
same,growth inhibition,[9]; at 100.0 µM,88% (active)
same,growth inhibition,[10]; at 1.2 µM,8%
same,growth inhibition,[10]; at 3.7 µM,17%
same,growth inhibition,[10]; at 11.0 µM,35%
same,growth inhibition,[10]; at 33.0 µM,54%
same,growth inhibition,[10]; at 100.0 µM,69%
same,growth inhibition,[11]; at 1.2 µM,3%
same,growth inhibition,[11]; at 3.7 µM,5%
same,growth inhibition,[11]; at 11.0 µM,20%
same,growth inhibition,[11]; at 33.0 µM,67%
same,growth inhibition,[11]; at 100.0 µM,82% (active)
same,growth inhibition,[12]; at 1.2 µM,5%
same,growth inhibition,[12]; at 3.7 µM,12%
same,growth inhibition,[12]; at 11.0 µM,29%
same,growth inhibition,[12]; at 33.0 µM,60%
same,growth inhibition,[12]; at 100.0 µM,76% (active)
same,growth inhibition,[13]; [15],27%
same,growth inhibition,[13]; [16],87% (active)
same,growth inhibition,[13]; at 50.0 µM,36.5%
same,growth inhibition,[14]; at 1.2 µM,2%
same,growth inhibition,[14]; at 3.7 µM,6%
same,growth inhibition,[14]; at 11.0 µM,37%
same,growth inhibition,[14]; at 33.0 µM,84% (active)
same,growth inhibition,[14]; at 100.0 µM,80% (active)
